KB-3-1 cytotox: KB-3-1 parental cell cytotoxicity; Potency, µM (top dose mostly 46.1 µM), actives largely listed as cytotoxic; 1.4% of 400,000 active; KB-3-1 viability, CellTiter-Glo ATP luminescence, 72 h; further: potency means the concentration at half of the fitted maximal effect; on the % scale 0 is the no-effect control and ±100 the full control effect; nearly all actives have a fitted effect of over 60% in size
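Multi-concentration cytotoxicity screen in KB-3-1 cells grown in DMEM lacking phenol red with 10% FBS. After 72 h at 37 °C with compound, ATP-dependent luminescence was recorded.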
MCF10A rereplic: inducers of DNA re-replication in MCF 10A breast cells. MCF 10A DNA re-replication, Hoechst nuclear intensity, 48 h. Potency, µM (highest dose often 46.1 µM), for the others: at the highest dose activity, positive = re-replication, most hits filed as activators. 2.9% of 350,000 active. AID 624296; further: potency means the concentration at half of the fitted maximal effect; % of control where 0% means no effect; nearly all actives have a fitted effect of over 50% in size
SW480 rerep: inducers of DNA re-replication in SW480 colon cancer cells | SW480 DNA re-replication, Hoechst DNA content imaging, 48 h | Potency, µM (titrated, usually from 46.1 µM), inactives show at the top dose re-replication activation, usual class: activators | 1.8% of 340,000 active; further: potency means the concentration at half of the fitted maximal effect; % of control where 0% means no effect; nearly all actives have a fitted effect of over 55% in size
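Per well, 250 cells were exposed to pinned compound for 48 hr. Nuclear DNA was visualised with Hoechst (40 min, 37 C) and total object intensity recorded by fluorescence scanning.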
KCNH2 3.1 block: KCNH2 3.1 (human) potassium channel inhibition; U2OS KCNH2 3.1, thallium flux FluxOr; hits give low values; activity change, % (tested at about 1.8 µM); 0.95% of 340,000 active; AID 720553;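 active means maximum activity change below -70%; inconclusive means maximum activity change from -70% to -50%; inactive means maximum activity change above -50%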;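 further: thallium influx rate constant from kinetic fluorescence after stimulation buffer; on the % scale 0 is the no-effect control and ±100 the full control effect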
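Thallium flux read-out: FluxOr dye with Red40 quencher in HBSS/HEPES, 45 min at RT. Rate constants from kinetic reads were normalized to positive and negative DMSO controls. Cells: U2OS virally expressing the 3.1 isoform.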
KCNH2 WT inh: blocks the wildtype human KCNH2 potassium channel. AID 720551. activity change, % at 1.84 µM. 0.37% of 340,000 active. Q12809. U2OS, BacMam KCNH2, thallium flux FluxOr; hits give low values;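 active means maximum activity change below -70%; inconclusive means maximum activity change between -70% and -50%; inactive means maximum activity change above -50%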; further: on the % scale 0 is the no-effect control and ±100 the full control effect
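U2OS cells were transduced with wild-type KCNH2 virus (2.03 x 10^8 / mL) for 4 h at room temperature, then cultured overnight at 37 C. Thallium flux was read with FluxOr dye. Rate constants were normalized to DMSO controls.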
KB-V1 cytotox: KB-V1 MDR subline cytotoxicity; KB-V1 MDR cells viability, CellTiter-Glo, 72 h; Potency, µM (doses to about 46.1 µM), usual class: cytotoxic; 3.4% of 400,000 active; AID 1347076; further: potency means the concentration at half of the fitted maximal effect; on the % scale 0 is the no-effect control and ±100 the full control effect; nearly all actives have a fitted effect of over 60% in size
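KB-V1 MDR subline cells in DMEM (phenol-red free, 10% FBS) exposed to compounds in qHTS concentration series for 72 h at 37 degrees C. Viability read by CellTiter-Glo luminescence; concentration-effect curves fitted after normalization and correction.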
Starred values were filed as active, the others as inactive; i = inactive; ? = inconclusive; . = no result shown; [ ] = dose if it differs, or a comment. Sampled rows, rich in hits. Any-hit rate of the full collection: about 7.6%. Unless noted, the call rests on the fitted dose curve; in most records, active means well fitted curve in the direction sought with a large enough effect; inconclusive means small, poorly fitted or top-dose-only effect, or another doubt; inactive means no such curve, though single readings can be large; an effect the other way counts as inactive or inconclusive.

SMILES	KB-3-1 cytotox	MCF10A rereplic	SW480 rerep	KCNH2 3.1 block	KCNH2 WT inh	KB-V1 cytotox
O=C(NCc1ccco1)c1ccccc1NS(=O)(=O)c1ccc(Cl)s1	i	21%	-9%[9.22 µM]	1	9	i
O=C(NC1CCCc2ccccc21)c1cncc(Br)c1 (stereo not drawn)	i	?	2%	-71*	3	i
O=C(CSc1nnc(-c2ccccc2)o1)N1CCCCC1	i	-3%	-9%	25	-4	i
CCCCC(=O)NC(c1ccccc1Cl)c1ccc2cccnc2c1O (stereo not drawn)	?	?	?	-97*	-17	?
COc1ccccc1CCC(=O)Nc1ccc(S(=O)(=O)Nc2ncccn2)cc1	i	.	.	4	-10	i
CCOc1ccc(NC(=S)N2CCC(C(O)(c3ccccc3)c3ccccc3)CC2)cc1	i	16%	.	-25	-1	?
CCOc1cc(N2CCOCC2)c(OCC)cc1NC(=O)CN1C(=O)N(C)C2(CCCCC2)C1=O	i	1%	-27%	-6	-4	i
O=C(NCCc1ccccn1)c1cc(-c2ccc(Cl)c(Cl)c2Cl)nc2ccccc12	?	8%	-2%	-26	-2	5.8µM*
S=C1NC[C@H](Cc2ccccc2)N1CC1CCN(CCCC2CCCC2)CC1	i	?	?	-88*	-40	i
Cc1ccc(NC(=O)CSc2ccccc2NC(=O)c2ccccc2Cl)cc1Cl	?	14%	2%	-10	0	3.7µM*
COC(=O)c1c(-c2ccc(Cl)cc2)noc1N1CCN(c2ccc(C)cc2C)CC1	i	.	.	.	.	i
CCOC(=O)c1c(C)nc2ccc(C)cn12	?	?	-8%	0	-10	i
CCc1ccccc1NCC(=O)Nc1ccc(Cl)c(C(F)(F)F)c1	?	?	?	3	-7	21µM*
O=C(CCCn1cncn1)N1CCCC(N2CCN(c3ccccc3F)CC2)C1 (stereo not drawn)	i	1%	1%	-1	-4	i
CC1CCc2c(sc(NC(=O)CSc3ncn[nH]3)c2C#N)C1 (stereo not drawn)	?	18µM*	5%	-7	4	i
Cc1nn(C)c(C(=O)Nc2ccn(Cc3c(F)c(F)cc(F)c3F)n2)c1[N+](=O)[O-]	i	12%	-1%	5	0	13µM*
CSc1ccccc1C(=O)C1CCCN(Cc2c(C)n(C)n(-c3ccccc3)c2=O)C1 (stereo not drawn)	i	6%	?	-188*	-150*	i
Cc1ccc(C2=CSC3=NCCN23)cc1	i	7.3µM*	0%	-16	-1	i
CCOC1=C2[C@@H](CN(S(=O)(=O)c3ccc(C)cc3)[C@H]2c2ccccc2F)[C@H]2C(=O)N(c3ccccc3)C(=O)[C@H]2C1	i	.	.	.	.	i
Cc1ccc(CN(Cc2ccco2)C(=O)COc2ccccc2C)cc1	i	.	.	.	.	i
COc1ccccc1CN1CC(C(=O)NCc2cnn(C)c2)CCC1=O (stereo not drawn)	i	2%	-7%	-8	4	i
COc1cc2c(cc1OC)C(c1cc3cc4c(cc3[nH]c1=O)OCO4)N(C(=O)C(C)C)CC2 (stereo not drawn)	i	8.2µM*	?	-2	11	i
C/C(=N\NC(N)=S)c1ccc(Cl)s1	16µM*	?	?	-1	7	6.5µM*
O=[N+]([O-])c1ccc2c(c1)C=C/C2=C/c1ccccc1	i	.	.	.	.	i
COc1ccccc1-c1cnc(C(O)c2ccc(CN3CCCC3)cc2)[nH]1 (stereo not drawn)	i	.	.	.	.	i
SMILES	KB-3-1 cytotox	MCF10A rereplic	SW480 rerep	KCNH2 3.1 block	KCNH2 WT inh	KB-V1 cytotox
Cc1cc(C)nc(Nc2ncc(O)n2-c2ccc(C)c(Cl)c2)n1	i	2%	-11%	-16	5	i
COc1ccc(-c2cc(C(F)(F)F)nc(N3CCN(C)CC3)n2)cc1OC	?	20%	12%	11	-8	16µM*
O=C(Nc1ccc(Br)cc1)c1cccc(-n2cnnn2)c1	i	?	2%	-8	-3	i
O=C(Nc1nc2c(c(=O)[nH]1)CCCC2)C1CC1	i	14%	1%	-21	-10	i
CCCNC(=O)C1(C)CCCN(C(=O)c2cccc(Cl)c2)C1 (stereo not drawn)	i	.	.	.	.	i
CCCc1cc(=O)n2[nH]c(NC(=O)c3ccc(C(C)(C)C)cc3)nc2n1	i	.	.	.	.	i
O=C(NC(=S)Nc1ccccn1)c1cc(-c2ccccc2)nc2ccccc12	i	8%	?	-3	-3	16µM*
O=C(NC(c1ccc(Cl)cc1)c1c(O)ccc2ccccc12)c1ccccc1 (stereo not drawn)	?	?	?	2	-6	21µM*
N=c1oc2c3c4c(cc2cc1C(=O)Nc1ccccc1)CCCN4CCC3	i	4.1µM*	1.4µM*	-85*	-223*	i
CNc1c(Cl)cc(C=O)cc1Cl	?	.	.	.	.	i
Cc1ccc(S(=O)(=O)NCCc2nnc3ccc(SCC(=O)Nc4ccc(OC(F)(F)F)cc4)nn23)cc1	i	.	.	.	.	i
OCc1c(OCc2cccc(F)c2)ccc2ccccc12	i	-1%	1%	-81*	-3	i
CCOC(=O)c1c(-c2ccc(OC)cc2)csc1NC(=O)CSc1ccccc1	?	7.3µM*	8%	-6	9	i
COc1cc(SC)ccc1C(=O)N(CC(=O)Nc1ccccc1Br)Cc1ccco1	i	-12%	-84%	16	8	i
COCCNC(=S)N1CCN(c2nc3ccccc3s2)CC1	i	-7%	-19%	-5	-1	i
COc1ccc(-c2ccc(-c3noc(-c4ccccc4OC)n3)c(OC)n2)cc1	i	?	?	-5	-1	i
Cc1ccc(C(=O)Nc2ncc(Cc3ccccc3)s2)o1	3.5µM*	?	-20%	-20	2	i
C=CCn1c(SCc2nc3sc4c(c3c(=O)[nH]2)CCCC4)nc2ccccc2c1=O	i	10µM*	-1%	-11	8	2.1µM*
O=[N+]([O-])c1ccc(S(=O)(=O)CC2CSc3nc4ccccc4n32)cc1 (stereo not drawn)	1.8µM*	12%	?	-4	14	2.6µM*
O=C(NCCOc1ccccc1F)c1cccc(S(=O)(=O)N2CCN(c3ccccc3)CC2)c1	i	0%	?	-28	-2	13µM*
CC(C)CNC(=O)c1cc([N+](=O)[O-])ccc1N1CCOCC1	i	1%	5%	13	4	i
